Where “and” joins values, the source holds several entries; their conditions need not be identical. Equal entries are not always repeated. Records with an inconclusive call do not appear. Calls of active or inactive are those of the source. Unless noted, the rule behind the calls is not given here. Peptide text beside a SMILES is read from it.
Key:
[1] = hESC survival regulators, cell-based (AID 493140); details: human embryonic stem cell survival screen; stronger effect = higher value;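 note: cells exposed to compounds for four days before counting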
[2] = growth inhibition of DIPG glioma cells, dose response, cell-based, SU-DIPG-XVII, MIPE5.0, CellTiter-Glo, qHTS (AID 1347060; cut-off not given, nearly all actives have AC50 up to about 26 µM); details: SU-DIPG-XVII viability, CellTiter-Glo ATP luminescence
[3] = growth inhibition of DIPG glioma cells, dose response, cell-based, SU-DIPG-IV, MIPE4.0, CellTiter-Glo, qHTS (AID 1347063; cut-off not given, nearly all actives have AC50 up to about 30 µM;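 note: compound exposure lasted 48 hours before the viability readout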); details: SU-DIPG-IV viability, CellTiter-Glo ATP luminescence
[4] = growth inhibition of DIPG glioma cells, dose response, cell-based, SU-DIPG-XIII, MIPE5.0, CellTiter-Glo, qHTS (AID 1347064; cut-off not given, nearly all actives have AC50 up to about 23 µM); details: SU-DIPG-XIII viability, CellTiter-Glo ATP luminescence
[5] = viability loss in pontine glioma line – cell-based, SU-DIPG-XXV, MIPE5.0, CellTiter-Glo, qHTS, dose response (AID 1347065; cut-off not given, nearly all actives have AC50 up to about 26 µM;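 note: cells exposed to compound for 48 hours before ATP readout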); details: CellTiter-Glo ATP luminescence
[6] = SU-DIPG-VI glioma cell viability, MIPE4.0 library, CellTiter-Glo luminescence, qHTS (AID 1347066; cut-off not given, nearly all actives have AC50 up to about 30 µM;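 note: cells exposed to compound for 48 hours before readout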); details: CellTiter-Glo ATP luminescence
[7] = JHH-DIPG-1 glioma cell viability, MIPE5.0 library, CellTiter-Glo luminescence, qHTS (AID 1347067; cut-off not given, nearly all actives have AC50 up to about 26 µM;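 note: cells exposed to compound for 48 hours before readout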); details: JHH-DIPG-1 glioma viability, CellTiter-Glo ATP luminescence
[8] = SU-DIPG-XXV glioma cell viability, MIPE5.0 library, qHTS (AID 1347068; cut-off not given, nearly all actives have IC50 up to about 30 µM)
[9] = circadian clock period modulators, cell-based, LOPAC library, luminescence reporter (AID 2774); details: circadian reporter cells, at 7 µM, actives lie on both sides;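 note: values are relative to mean of DMSO wells on each plate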
[10] = test system: Hepatitis C virus NS3 helicase; assay: HCV NS3 helicase inhibitors, primary screen, biochemical, fluorescence polarization, LOPAC1280 library (AID 687035; in the data active = inhibition above about 37%); details: Purified HCV NS3 helicase, Cy5-dT15 ssDNA binding fluorescence polarization; stronger effect = higher value; concentration not given here
[11] = Cy5 fluorescence quenching or enhancement artefacts, artefact control for HCV NS3 helicase inhibitor project, biochemical, LOPAC1280 (AID 687037); details: Cy5-DNA-NS3h complex fluorescence interference counterscreen
[12] = phospholipid biosynthesis inhibitors in animal cells, primary screen, cell-based, LOPAC library, screen 4 (AID 1347384); details: phospholipid biosynthesis inhibition screen, at 10 µM

O=C(/C=C/C=C/c1ccc2c(c1)OCO2)N1CCCCC1
inactive: survival [1] 6.58 | outcome [2] | outcome [3] | outcome [4] | outcome [5] | outcome [6] | outcome [7] | outcome [8]

C[N+](C)(C)CCO
inactive: period change [9] -0.015 h | inhibition [10] -3% | fluorescence ratio (interference) [11] 1 | outcome [12]

CC1=C(/C=C/C(C)=C/C=C/C(C)=C/C=C/C=C(C)/C=C/C=C(C)/C=C/C2=C(C)CCCC2(C)C)C(C)(C)CCC1
inactive: outcome [6] | outcome [8]

COc1ccc2cc1Oc1ccc(cc1)C[C@H]1c3cc(c(OC)cc3CCN1C)Oc1c(OC)c(OC)cc3c1[C@H](C2)N(C)CC3
inactive: survival [1] 1.58

CN1C2CCC1CC(OC(=O)C(CO)c1ccccc1)C2 (stereo not given)
inactive: period change [9] 0.005 h and 0.075 h | survival [1] 7.25 | inhibition [10] 0% and -1% | fluorescence ratio (interference) [11] 0.9 and 1.1 | outcome [4] | outcome [5] | outcome [6] | outcome [8] | outcome [12]

c1ccc2c(Cc3c[nH]c4ccccc34)c[nH]c2c1
inactive: survival [1] 89.8 | outcome [2] | outcome [4] | outcome [5] | outcome [6] | outcome [8]

Cc1cc(O)c2c(c1)C(=O)c1cccc(O)c1C2=O
inactive: outcome [2] | outcome [3] | outcome [4] | outcome [5] | outcome [7] | outcome [8]

O=C(CCc1ccc(O)cc1)c1c(O)cc(O)cc1O[C@@H]1O[C@H](CO)[C@@H](O)[C@H](O)[C@H]1O
inactive: outcome [3] | outcome [4] | outcome [5] | outcome [6] | outcome [8]

CN(C)CCN(Cc1cccs1)c1ccccn1
inactive: period change [9] 0.21 h | survival [1] 13.8 | inhibition [10] -1% | fluorescence ratio (interference) [11] 1 | outcome [12]

COc1cc2c(cc1OC)[C@@H]1C(=O)c3ccc4c(c3O[C@@H]1CO2)C=CC(C)(C)O4
inactive: outcome [8]
active: AC50 [7] 18.6 µM

COc1ccc(-c2cc(=O)c3c(O)cc(O)cc3o2)cc1O
active: AC50 [6] 10.5 µM

O=C(/C=C/c1ccc(O)cc1)c1ccc(O)cc1O
inactive: period change [9] 0.18 h | inhibition [10] 0% | fluorescence ratio (interference) [11] 0.9 | outcome [2] | outcome [12]

NC[C@H]1O[C@H](O[C@H]2[C@H](O)[C@@H](O[C@H]3O[C@H](CO)[C@@H](O)[C@H](N)[C@H]3O)[C@H](N)C[C@@H]2N)[C@H](N)C[C@@H]1O
inactive: outcome [2] | outcome [3] | outcome [4] | outcome [6] | outcome [7] | outcome [8]

CCCc1nn(C)c2c(=O)[nH]c(-c3cc(S(=O)(=O)N4CCN(C)CC4)ccc3OCC)nc12
inactive: outcome [2] | outcome [3] | outcome [4] | outcome [7] | outcome [8] | outcome [12]

OCc1ccccc1O[C@@H]1O[C@H](CO)[C@@H](O)[C@H](O)[C@H]1O
inactive: outcome [2] | outcome [3] | outcome [4] | outcome [6] | outcome [7] | outcome [8]

OCC(O)C(O)C(O)CO (stereo not given)
inactive: outcome [3] | outcome [6]

CC(=O)N[C@@H](CC(=O)O)C(=O)N[C@@H](CCC(=O)O)C(=O)O (Ac-Asp-Glu-OH)
inactive: survival [1] 16.7
